From PubChem BioAssay AID1159580 (chemical genetic matrix, 2015)
Values joined by “and” are separate entries in the source; they are usually repeats but may differ in a detail not shown here. Identical values can stand only once. The whole screen tested about 5,500 compounds, of which about 2,000 (36%) were called active. Not shown: some 18% with an inconclusive outcome. No stated cut-off is given here; in the data, active means normalized growth mostly below about 0.91 (no sharp cut-off); inconclusive means no clear call, values can overlap the other calls; inactive means mostly above about 0.92. Some of the results follow.

Experiment: chemical genetic growth profiling, strain panel (AID 1159580);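 further: tested at 20 µM; growth read once vehicle control cultures reached saturation at 30 °C; 1 = growth at the plate median or of vehicle wells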
Details: growth OD

Measured: normalized growth

CC(C(=O)O)c1cccc(Oc2ccccc2)c1 (configuration not stated)
active: S. cerevisiae deletion strains, locus YKL068W, stronger effect = lower value 0.937 | S. cerevisiae deletion strains, locus YKL085W, strain MDH1 (second series), stronger effect = lower value 0.919 | S. cerevisiae deletion strains, locus YKL085W, strain MDH1, stronger effect = lower value 0.919 | S. cerevisiae deletion strains, locus YLR113W, strain HOG1, stronger effect = lower value 0.828
inactive: S. cerevisiae deletion strains, locus YAL013W, strain DEP1, stronger effect = lower value 0.963 | S. cerevisiae deletion strains, locus YBR021W, strain FUR4, stronger effect = lower value 0.983 | S. cerevisiae deletion strains, locus YBR229C, strain ROT2, stronger effect = lower value 0.94 | S. cerevisiae deletion strains, locus YCL029C, strain bik1, stronger effect = lower value 0.98 | S. cerevisiae deletion strains, locus YDL035C, strain GPR1, stronger effect = lower value 0.983 | S. cerevisiae deletion strains, locus YDL074C, strain BRE1, stronger effect = lower value 0.997 | S. cerevisiae deletion strains, locus YDL101C, strain DUN1, stronger effect = lower value 0.96 | S. cerevisiae deletion strains, locus YDL134C, strain PPH21, stronger effect = lower value 0.976 | S. cerevisiae deletion strains, locus YDL185W, strain tfp1, stronger effect = lower value 0.948 | S. cerevisiae deletion strains, locus YDL192W, strain arf1, stronger effect = lower value 0.973 | S. cerevisiae deletion strains, locus YDR101C, strain arx1, stronger effect = lower value 0.984 | S. cerevisiae deletion strains, locus YDR150W, strain NUM1, stronger effect = lower value 0.947 | S. cerevisiae deletion strains, locus YDR162C, strain NBP2, stronger effect = lower value 0.969 | S. cerevisiae deletion strains, locus YDR318W, strain mcm21, stronger effect = lower value 0.988 | S. cerevisiae deletion strains, locus YDR388W, stronger effect = lower value 0.978 | S. cerevisiae deletion strains, locus YDR502C, strain sam2, stronger effect = lower value 0.981 | S. cerevisiae deletion strains, locus YEL061C, strain CIN8, stronger effect = lower value 0.973 | S. cerevisiae deletion strains, locus YER110C, stronger effect = lower value 0.967 | S. cerevisiae deletion strains, locus YER155C, strain BEM2, stronger effect = lower value 0.958 | S. cerevisiae deletion strains, locus YER167W, strain BCK2, stronger effect = lower value 0.988 | S. cerevisiae deletion strains, locus YGL078C, strain dbp3, stronger effect = lower value 0.959 | S. cerevisiae deletion strains, locus YGL086W, strain mad1, stronger effect = lower value 0.98 | S. cerevisiae deletion strains, locus YGL248W, strain PDE1, stronger effect = lower value 0.974 | S. cerevisiae deletion strains, locus YGR078C, strain PAC10, stronger effect = lower value 0.999 | S. cerevisiae deletion strains, locus YGR135W, strain pre9, stronger effect = lower value 0.985 | S. cerevisiae deletion strains, locus YGR229C, strain SMI1, stronger effect = lower value 0.974 | S. cerevisiae deletion strains, locus YGR252W, strain gcn5, stronger effect = lower value 0.957 | S. cerevisiae deletion strains, locus YHR030C, strain SLT2, stronger effect = lower value 0.978 and 0.9 | S. cerevisiae deletion strains, locus YHR079C, strain IRE1 (second series), stronger effect = lower value 0.972 | S. cerevisiae deletion strains, locus YHR079C, strain IRE1, stronger effect = lower value 0.892 | S. cerevisiae deletion strains, locus YHR094C, strain hxt1, stronger effect = lower value 0.965 | S. cerevisiae deletion strains, locus YHR129C, strain ARP1, stronger effect = lower value 0.983 | S. cerevisiae deletion strains, locus YHR200W, strain rpn10, stronger effect = lower value 0.98 | S. cerevisiae deletion strains, locus YIL066C, strain RNR3, stronger effect = lower value 0.964 | S. cerevisiae deletion strains, locus YIL073C, strain SPO22, stronger effect = lower value 0.965 | S. cerevisiae deletion strains, locus YIL125W, strain kgd1, stronger effect = lower value 0.944 | S. cerevisiae deletion strains, locus YIR030C, strain dcg1, stronger effect = lower value 0.962 | S. cerevisiae deletion strains, locus YJL095W, strain BCK1, stronger effect = lower value 1.05 and 0.905 | S. cerevisiae deletion strains, locus YJL134W, strain LCB3, stronger effect = lower value 0.962 | S. cerevisiae deletion strains, locus YJL168C, strain set2, stronger effect = lower value 0.967 | S. cerevisiae deletion strains, locus YJL187C, strain SWE1 (second series), stronger effect = lower value 0.983 | S. cerevisiae deletion strains, locus YJR043C, strain POL32, stronger effect = lower value 1 | S. cerevisiae deletion strains, locus YJR066W, strain TOR1, stronger effect = lower value 0.856 | S. cerevisiae deletion strains, locus YJR075W, strain HOC1, stronger effect = lower value 0.998 | S. cerevisiae deletion strains, locus YKL009W, strain mrt4, stronger effect = lower value 0.879 | S. cerevisiae deletion strains, locus YKL190W, strain CNB1, stronger effect = lower value 0.979 | S. cerevisiae deletion strains, locus YKR001C, strain vps1, stronger effect = lower value 0.947 | S. cerevisiae deletion strains, locus YLR039C, strain RIC1, stronger effect = lower value 0.842 | S. cerevisiae deletion strains, locus YLR058C, strain SHM2, stronger effect = lower value 0.957 | S. cerevisiae deletion strains, locus YLR102C, strain apc9, stronger effect = lower value 0.97 | S. cerevisiae deletion strains, locus YLR262C, strain YPT6, stronger effect = lower value 0.859 | S. cerevisiae deletion strains, locus YLR268W, strain sec22, stronger effect = lower value 1.04 | S. cerevisiae deletion strains, locus YLR330W, strain CHS5, stronger effect = lower value 0.956 | S. cerevisiae deletion strains, locus YLR342W, strain FKS1 (second series), stronger effect = lower value 0.999 | S. cerevisiae deletion strains, locus YLR371W, strain rom2, stronger effect = lower value 0.962 | S. cerevisiae deletion strains, locus YLR418C, strain cdc73, stronger effect = lower value 0.99 | S. cerevisiae deletion strains, locus YML016C, strain PPZ1, stronger effect = lower value 0.97 | S. cerevisiae deletion strains, locus YML032C, strain rad52, stronger effect = lower value 0.987 | S. cerevisiae deletion strains, locus YML124C, strain tub3, stronger effect = lower value 0.968 | S. cerevisiae deletion strains, locus YMR078C, strain ctf18, stronger effect = lower value 0.953 | S. cerevisiae deletion strains, locus YMR223W, strain ubp8, stronger effect = lower value 0.968 | S. cerevisiae deletion strains, locus YMR263W, strain SAP30, stronger effect = lower value 0.982 | S. cerevisiae deletion strains, locus YMR307W, strain GAS1, stronger effect = lower value 0.953 | S. cerevisiae deletion strains, locus YNL067W, strain RPL9B, stronger effect = lower value 1 | S. cerevisiae deletion strains, locus YNL128W, strain TEP1, stronger effect = lower value 0.966 | S. cerevisiae deletion strains, locus YNL153C, strain GIM3, stronger effect = lower value 0.997 | S. cerevisiae deletion strains, locus YNL183C, strain NPR1, stronger effect = lower value 0.864 | S. cerevisiae deletion strains, locus YNL233W, strain BNI4, stronger effect = lower value 1 | S. cerevisiae deletion strains, locus YNL250W, strain rad50, stronger effect = lower value 0.941 | S. cerevisiae deletion strains, locus YNL271C, strain bni1, stronger effect = lower value 0.951 | S. cerevisiae deletion strains, locus YNL298W, strain CLA4, stronger effect = lower value 0.929 | S. cerevisiae deletion strains, locus YNL307C, strain MCK1, stronger effect = lower value 0.979 | S. cerevisiae deletion strains, locus YNL322C, strain KRE1, stronger effect = lower value 0.969 | S. cerevisiae deletion strains, locus YNR052C, strain pop2, stronger effect = lower value 0.98 | S. cerevisiae deletion strains, locus YOL006C, strain TOP1, stronger effect = lower value 1 | S. cerevisiae deletion strains, locus YOL012C, strain htz1 1.04 | S. cerevisiae deletion strains, locus YOL147C, strain pex11, stronger effect = lower value 0.975 | S. cerevisiae deletion strains, locus YOR061W, strain CKA2, stronger effect = lower value 0.964 | S. cerevisiae deletion strains, locus YOR069W, strain VPS5, stronger effect = lower value 0.966 | S. cerevisiae deletion strains, locus YOR136W, strain idh2, stronger effect = lower value 0.977 | S. cerevisiae deletion strains, locus YOR144C, strain elg1, stronger effect = lower value 0.972 | S. cerevisiae deletion strains, locus YOR184W, strain ser1, stronger effect = lower value 0.98 | S. cerevisiae deletion strains, locus YOR231W, strain MKK1, stronger effect = lower value 0.894 | S. cerevisiae deletion strains, locus YOR316C, strain cot1, stronger effect = lower value 0.962 | S. cerevisiae deletion strains, locus YPL055C, strain LGE1, stronger effect = lower value 0.964 | S. cerevisiae deletion strains, locus YPL241C, strain CIN2, stronger effect = lower value 0.976 | S. cerevisiae deletion strains, locus YPL256C, strain CLN2, stronger effect = lower value 0.851 | S. cerevisiae deletion strains, locus YPR119W, strain clb2, stronger effect = lower value 0.958 | S. cerevisiae deletion strains, locus YPR141C, strain kar3, stronger effect = lower value 0.921 | S. cerevisiae deletion strains, locus YPR163C, strain tif3, stronger effect = lower value 0.986 | S. cerevisiae deletion strains, locus YPR167C, strain met16, stronger effect = lower value 0.975 | S. cerevisiae deletion strains, strain wtn01, stronger effect = lower value 0.983 | S. cerevisiae strains, strain wild type, stronger effect = lower value 0.973
